Data reported in PubChem BioAssay AID1159580 (chemical genetic matrix, 2015).
Values joined by “and” are separate entries in the source; they are usually repeats but may differ in a detail not shown here. Equal values may be shown once. Among all 5,500 compounds or so, about 2,000 (36%) were called active. Inconclusive results (about 18%) are left out. No stated cut-off is given here; in the data, active means normalized growth mostly below about 0.91 (no sharp cut-off); inconclusive means no clear call, values can overlap the other calls; inactive means mostly above about 0.92. This is one part of the list.

Assay: chemical genetic growth profiling, strain panel (AID 1159580);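 further: tested at 20 µM; growth read once vehicle control cultures reached saturation at 30 °C; 1 = growth at the plate median or of vehicle wells; lower values mean less growth of the strain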
Details: growth OD

Measured: normalized growth

CC(C)NNC(=O)c1ccncc1
inactive: S. cerevisiae deletion strains, locus YJR043C, strain POL32, hits give low values 1.01 | S. cerevisiae deletion strains, locus YJR075W, strain HOC1, hits give low values 1 | S. cerevisiae deletion strains, locus YKL068W, hits give low values 1.02 | S. cerevisiae deletion strains, locus YKL085W, strain MDH1 (second series), hits give low values 1.03 | S. cerevisiae deletion strains, locus YKL085W, strain MDH1, hits give low values 1.03 | S. cerevisiae deletion strains, locus YKL160W, strain elf1, hits give low values 1.01 | S. cerevisiae deletion strains, locus YKL190W, strain CNB1, hits give low values 1 | S. cerevisiae deletion strains, locus YKR001C, strain vps1, hits give low values 1.02 | S. cerevisiae deletion strains, locus YKR026C, strain gcn3, hits give low values 0.997 | S. cerevisiae deletion strains, locus YKR091W, strain srl3, hits give low values 1.01 | S. cerevisiae deletion strains, locus YLL001W, strain dnm1, hits give low values 1 | S. cerevisiae deletion strains, locus YLL026W, hits give low values 1.01 | S. cerevisiae deletion strains, locus YLL041C, strain sdh2, hits give low values 1.01 | S. cerevisiae deletion strains, locus YLR027C, strain aat2, hits give low values 0.996 | S. cerevisiae deletion strains, locus YLR039C, strain RIC1, hits give low values 1.02 | S. cerevisiae deletion strains, locus YLR058C, strain SHM2, hits give low values 1.01 | S. cerevisiae deletion strains, locus YLR102C, strain apc9, hits give low values 1.01 | S. cerevisiae deletion strains, locus YLR221C, strain rsa3, hits give low values 1.02 | S. cerevisiae deletion strains, locus YLR258W, strain gsy2, hits give low values 1.02 | S. cerevisiae deletion strains, locus YLR262C, strain YPT6 (second series), hits give low values 1 | S. cerevisiae deletion strains, locus YLR262C, strain YPT6, hits give low values 1.02 | S. cerevisiae deletion strains, locus YLR268W, strain sec22, hits give low values 1.03 | S. cerevisiae deletion strains, locus YLR320W, strain mms22, hits give low values 1.01 | S. cerevisiae deletion strains, locus YLR330W, strain CHS5, hits give low values 1.01 | S. cerevisiae deletion strains, locus YLR342W, strain FKS1 (second series), hits give low values 1.01 | S. cerevisiae deletion strains, locus YLR342W, strain FKS1, hits give low values 0.986 | S. cerevisiae deletion strains, locus YLR357W, strain rsc2, hits give low values 1.01 | S. cerevisiae deletion strains, locus YLR370C, strain arc18, hits give low values 1.01 | S. cerevisiae deletion strains, locus YLR371W, strain rom2, hits give low values 1 | S. cerevisiae deletion strains, locus YLR384C, strain iki3, hits give low values 0.995 | S. cerevisiae deletion strains, locus YLR418C, strain cdc73, hits give low values 1.04 | S. cerevisiae deletion strains, locus YML016C, strain PPZ1, hits give low values 1 | S. cerevisiae deletion strains, locus YML032C, strain rad52, hits give low values 1.02 | S. cerevisiae deletion strains, locus YML120C, strain ndi1, hits give low values 0.999 | S. cerevisiae deletion strains, locus YML124C, strain tub3, hits give low values 1.01 | S. cerevisiae deletion strains, locus YMR058W, strain fet3, hits give low values 1.03 | S. cerevisiae deletion strains, locus YMR078C, strain ctf18, hits give low values 1.01 | S. cerevisiae deletion strains, locus YMR125W, strain sto1, hits give low values 1.02 | S. cerevisiae deletion strains, locus YMR129W, hits give low values 1.01 | S. cerevisiae deletion strains, locus YMR205C, strain PFK2, hits give low values 1 | S. cerevisiae deletion strains, locus YMR223W, strain ubp8, hits give low values 1.02 | S. cerevisiae deletion strains, locus YMR231W, strain pep5, hits give low values 1 | S. cerevisiae deletion strains, locus YMR263W, strain SAP30, hits give low values 1.01 | S. cerevisiae deletion strains, locus YMR307W, strain GAS1, hits give low values 1.05 and 1 | S. cerevisiae deletion strains, locus YNL067W, strain RPL9B, hits give low values 1.01 | S. cerevisiae deletion strains, locus YNL071W, strain lat1, hits give low values 1.03 | S. cerevisiae deletion strains, locus YNL128W, strain TEP1, hits give low values 1.01 | S. cerevisiae deletion strains, locus YNL153C, strain GIM3, hits give low values 1.01 | S. cerevisiae deletion strains, locus YNL175C, strain NOP13, hits give low values 0.994 | S. cerevisiae deletion strains, locus YNL197C, strain WHI3, hits give low values 0.989 | S. cerevisiae deletion strains, locus YNL209W, strain ssb2, hits give low values 1.03 | S. cerevisiae deletion strains, locus YNL224C, strain SQS1, hits give low values 1.02 | S. cerevisiae deletion strains, locus YNL233W, strain BNI4, hits give low values 1.01 | S. cerevisiae deletion strains, locus YNL248C, strain rpa49, hits give low values 1.01 | S. cerevisiae deletion strains, locus YNL250W, strain rad50, hits give low values 1.02 | S. cerevisiae deletion strains, locus YNL271C, strain bni1, hits give low values 1.02 | S. cerevisiae deletion strains, locus YNL298W, strain CLA4, hits give low values 1.01 | S. cerevisiae deletion strains, locus YNL307C, strain MCK1, hits give low values 1.02 | S. cerevisiae deletion strains, locus YNL322C, strain KRE1 (second series), hits give low values 1.01 | S. cerevisiae deletion strains, locus YNL322C, strain KRE1, hits give low values 1 and 0.981 | S. cerevisiae deletion strains, locus YNR049C, strain mso1, hits give low values 1.01 | S. cerevisiae deletion strains, locus YNR052C, strain pop2, hits give low values 1.02 | S. cerevisiae deletion strains, locus YOL006C, strain TOP1, hits give low values 1.04 | S. cerevisiae deletion strains, locus YOL012C, strain htz1 1.02 | S. cerevisiae deletion strains, locus YOL147C, strain pex11, hits give low values 1.01 | S. cerevisiae deletion strains, locus YOR001W, strain rrp6, hits give low values 0.998 | S. cerevisiae deletion strains, locus YOR061W, strain CKA2, hits give low values 1.01 | S. cerevisiae deletion strains, locus YOR069W, strain VPS5, hits give low values 1.01 | S. cerevisiae deletion strains, locus YOR070C, strain gyp1, hits give low values 1.01 | S. cerevisiae deletion strains, locus YOR080W, strain dia2, hits give low values 1.01 | S. cerevisiae deletion strains, locus YOR083W, strain WHI5 (second series), hits give low values 1.01 | S. cerevisiae deletion strains, locus YOR083W, strain WHI5, hits give low values 0.998 | S. cerevisiae deletion strains, locus YOR106W, strain vam3, hits give low values 1.02 | S. cerevisiae deletion strains, locus YOR136W, strain idh2, hits give low values 1.02 | S. cerevisiae deletion strains, locus YOR144C, strain elg1, hits give low values 1.01 | S. cerevisiae deletion strains, locus YOR184W, strain ser1, hits give low values 1.04 | S. cerevisiae deletion strains, locus YOR265W, strain rbl2, hits give low values 1.01 | S. cerevisiae deletion strains, locus YOR270C, strain vph1, hits give low values 1.06 | S. cerevisiae deletion strains, locus YOR290C, strain snf2, hits give low values 1.01 | S. cerevisiae deletion strains, locus YOR316C, strain cot1, hits give low values 1.02 | S. cerevisiae deletion strains, locus YPL051W, strain arl3, hits give low values 1.01 | S. cerevisiae deletion strains, locus YPL055C, strain LGE1, hits give low values 1.02 | S. cerevisiae deletion strains, locus YPL078C, strain atp4, hits give low values 1.01 | S. cerevisiae deletion strains, locus YPL106C, strain sse1, hits give low values 0.991 | S. cerevisiae deletion strains, locus YPL240C, strain hsp82, hits give low values 1.02 | S. cerevisiae deletion strains, locus YPL241C, strain CIN2, hits give low values 0.995 and 0.982 | S. cerevisiae deletion strains, locus YPR119W, strain clb2, hits give low values 1 | S. cerevisiae deletion strains, locus YPR141C, strain kar3, hits give low values 1.01 | S. cerevisiae deletion strains, locus YPR163C, strain tif3, hits give low values 1.02 | S. cerevisiae deletion strains, locus YPR167C, strain met16, hits give low values 1.02 | S. cerevisiae deletion strains, strain wtn01, hits give low values 1.02 | S. cerevisiae strains, strain wild type, hits give low values 1.01
